Active and inactive are the calls of the source. Rule for the calls: active = hit-call score of the fitted dose curve at least 0.9, where 1 is the maximum; inactive = score below 0.9.
Read-out: ABC Transporter (ABCB11), ABCB11 (gene 8647)
Assay: LTEA_HepaRG_ABCB11: Life Technologies and Expression Analysis (LTEA) Assay for ABC Transporter (ABCB11) using HepaRG (AID 2283463)
Details: mRNA level, 48 h; actives raise or lower the signal
Description: LTEA_HepaRG is a cell based, multiplexed-readout assay that uses HepaRG, a human liver cell line, with measurements taken at 48 hours after chemical dosing on a 96-well plate.LTEA_HepaRG_ABCB11 is one of 102 assay component(s) measured in the LTEA HepaRG cell culture assay. It is a marker of Steatosis/NR mediated transport.Data from the assay component LTEA_HepaRG_ABCB11 was analyzed into 1 endpoint. This assay endpoint, LTEA_HepaRG_ABCB11, was analyzed with bidirectional fitting relative to DMSO as the negative control and baseline of activity. Using a type of inducible reporter, measures of mRNA induction for gain or loss-of-signal activity can be used to understand regulation of transcription factor activity. To generalize the intended target to other relatable targets, this assay endpoint is annotated to the transporter intended target family, where the subfamily is ABC transporter.
A total of 1060 chemcials from the ToxCast library were tested in eight-point concentration-response experiments. Cell culture and cytotoxicity assays were conducted at Thermo Fisher Scientific's Custom Services facility (Madison, WI). A single lot of human HepaRG cells (Thermo Fisher Scientific, Frederick, MD) was used for the cell culture experiments. 96-well format collagen type I coated plates of human HepaRG cells were prepared using established methods. Briefly, cryopreserved HepaRG cells were thawed, plated at a density of approximately 100,000 cells/well in HepaRG Thaw, Plate, and General Purpose media (HPRG770, Thermo Fisher Scientific), and incubated for 48 hours. 0.5% DMSO was selected as vehicle control to balance the requisite need of DMSO in HepaRG cultures to maintain differentiation (for example, baseline metabolism, proportions of hepatocytes vs. cholangiocytes), while enabling further hepatic receptor pathway activation (for example, PXR and CAR) in response to chemical exposure. 48 hours after plating, the culture medium was replaced with HepaRG Serum-Free Incudtion Media. Cells were exposed to each test chemical in duplicate and maintained in CO2 incubators for another 48 hours. Chemical plates were thawed to room temperature and 200x concentrations of treatment groups were prepared. 8-point conentration-reponse curves were made with the highest exposure at 100 uM, followed by half-log dilutions, all in 0.5% DMSO. Each test plate contained variouse controls, induction positive controls (1mM phenobarbital), cytotoxicity positive controls ([…] aflatoxin B1), vehicle controls (0.5% DMSO), and total lysis controls (0.5% DMSO). Cell morphology images were taken using an Essen IncuCyte FLR automated microscope, with six 96-well plates imaged in about 24 minutes. Images were captured and exported and JPEG files. Spent culture media was transfered to black-well plates for the LDH assay, and remaining media was sorted at -80 C for later use. Cells were treated with RLT buffer and frozen until shipped for gene expression analysis. Total RNA was isolated from the cell suspension in 75 uL of Buffer RLT (Qiagen, Germantown, MD 20874) by Quintiles/Expression Analysis (Durham, NC) using a custom isolation procedure. Total RNA from each plate well was transferred to a preamplification plate. Fluidigm's 96.96 Dynamic ArrayTM (Fluidigm, Amsterdam, the Netherlands) technology was used for gene expression analyses by quantitative reverse transcription polymerase chain reaction (qRT-PCR, performed by Quintiles/Expression Analysis, Durham, NC)89. Standard TaqManTM Assays (Applied Biosystems/ThermoFisher Scientific, Foster City, CA) were used to assess the expression of 93 genes selected based on their selectivity and sensitivity to important hepatic receptors known to be modulated by environmental chemicals; importance in human hepatocyte functionality; and hepatotoxicity. […]

Row | SMILES | outcome
1 | O=C(O)C(Cl)Cl | inactive
2 | Cc1ccc(N)cc1N | inactive
3 | ClC1=C(Cl)C2(Cl)C3C(Cl)C(Cl)CC3C1(Cl)C2(Cl)Cl (stereo not given) | inactive
4 | Nc1cc2c3c(c1)C(c1ccccc1)=N[C@@H](NC(=O)c1cccnc1)C(=O)N3CC2 | inactive
5 | c1ccc(OP(Oc2ccccc2)Oc2ccccc2)cc1 | inactive
6 | Cc1ccc([N+](=O)[O-])cc1C | inactive
7 | CC(C)(C)OOC(C)(C)C | inactive
8 | ClC(Cl)c1ccccc1 | inactive
9 | O=[N+]([O-])c1ccc(Cl)c(Cl)c1 | inactive
10 | Cc1cccc(N)c1 | inactive
11 | CC(Cc1ccc(OCC(=O)O)cc1)NCC(O)c1csc(C(F)(F)F)n1 (stereo not given) | inactive
12 | [N-]=[N+]=[N-] | inactive
13 | OCC1CO1 (stereo not given) | inactive
14 | O=P(Oc1ccccc1)(Oc1ccccc1)Oc1ccccc1 | inactive
15 | CSC(C)(C)C=NO | inactive
16 | Nc1ccc(Cl)cc1 | inactive
17 | c1cc2c3c(cccc3c1)CC2 | inactive
18 | O=P1(N(CCCl)CCCl)NCCCO1 (stereo not given) | inactive
19 | CCCCCCCc1ccc(O)cc1 | inactive
20 | CCNc1nc(Cl)nc(NC(C)(C)C)n1 | inactive

Row | SMILES | outcome
21 | Nc1ccc2ccccc2c1 | inactive
22 | CCN(CC)c1ccccc1 | inactive
23 | CCCCN(CCCC)N=O | inactive
24 | CN(C)C(=O)Cl | inactive
25 | CCCCN(CCCC)SN(C)C(=O)Oc1cccc2c1OC(C)(C)C2 | inactive
26 | CCOC(=O)c1ccccc1C(=O)OCC | inactive
27 | CCCCc1ccccc1 | inactive
28 | CCOP(=S)(OCC)SCSCC | inactive
29 | CCOc1ccc(C(C)(C)COCc2cccc(Oc3ccccc3)c2)cc1 | inactive
30 | c1ccc2c(c1)Nc1ccccc1S2 | inactive
31 | CCCN(CCC)c1c([N+](=O)[O-])cc(C(C)C)cc1[N+](=O)[O-] | inactive
32 | O=[N+]([O-])c1ccccc1 | inactive
33 | ClC(Cl)(Cl)c1ccccc1 | inactive
34 | CC(Cl)(Cl)C(=O)O | inactive
35 | CCOS(=O)(=O)OCC | inactive
36 | CCC(C)(C)c1ccc(O)cc1 | inactive
37 | CCOP(=S)(Oc1ccc([N+](=O)[O-])cc1)c1ccccc1 (stereo not given) | inactive
38 | O=C(O)C1C(C(=O)O)C2(Cl)C(Cl)=C(Cl)C1(Cl)C2(Cl)Cl (stereo not given) | inactive
39 | COCCOCCO | inactive
40 | c1nc[nH]n1 | inactive

Reference: PubChem BioAssay (EPA / NIEHS)
